From PubChem BioAssay (NCATS)
Records with an inconclusive call do not appear. Active and inactive are the calls of the source. The call rests on the fitted dose curve; in most records, active means well fitted inhibition curve with a large enough effect; inconclusive means small, poorly fitted or top-dose-only effect; inactive means flat fitted curve, though single readings scatter.

System: Zika virus NS2B-NS3 protease
Assay: Primary screen GU AMC qHTS for Zika virus inhibitors (AID 1347154);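 further: 0% = no-inhibitor control and -100% = no-enzyme control; nearly all actives have a fitted effect of over 70% in size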
Settings: Zika NS2B-NS3 unlinked protease, AMC fluorogenic substrate; series mostly up to 54.1 µM; activity change, negative = inhibition: at the top concentration
How it was run: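 Unlinked Zika NS2B hydrophilic domain/NS3 protease domain noncovalent complex (25 nM final) in 10 mM Tris-HCl pH 8.0, 0.01% Tween 20, with AMC peptide substrate. Fluorescence (ex 340, em 450 nm) change over 15 min, room temperature; percent inhibition fitted to 4-parameter Hill equation.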

| Structure (SMILES) | activity change, negative = inhibition | Potency |
| --- | --- | --- |
| CC[C@H]1OC(=O)[C@H](C)[C@@H](O[C@H]2C[C@@](C)(OC)[C@@H](O)[C@H](C)O2)[C@H](C)[C@@H](O[C@@H]2O[C@H](C)C[C@H](N(C)C)[C@@H]2O)[C@](C)(O)C[C@@H](C)CN(C)[C@H](C)[C@@H](O)[C@]1(C)O | 0.969% (inactive) |  |
| C[C@]12CCC3c4ccc(O)cc4CCC3C1CCC2=O (some centres undefined) | 9.11% (inactive) |  |
| O=C1NC(=O)C(=Cc2ccc(-c3ccc(F)cc3)o2)S1 | -10.6% (inactive) |  |
| COc1cc(O)c2c(c1)C(=O)c1cc(C)cc(O)c1C2=O | 8.41% [at 25.8 µM] (inactive) |  |
| Cc1c(O)cccc1C(=O)N[C@@H](CSc1ccccc1)[C@H](O)CN1C[C@H]2CCCC[C@@H]2C[C@@H]1C(=O)NC(C)(C)C | -5.65% (inactive) |  |
| CC(C)(C)c1cc(C(=O)O)c(NC(=O)Nc2ccc3[nH]ncc3c2)s1 | -16.9% (inactive) |  |
| CCN(CC)CCOc1ccc(C(=C(Cl)c2ccccc2)c2ccccc2)cc1 | 5.42% (inactive) |  |
| CCC(=O)O[C@]1(C(=O)CO)CC[C@H]2[C@@H]3CCC4=CC(=O)CC[C@]4(C)[C@@H]3CC[C@@]21C | -3.46% (inactive) |  |
| O=C(Nc1cc(Cl)cc2c1[nH]c1cnccc12)c1cccnc1 | -4.24% (inactive) |  |
| O=C(O)c1ccccc1C(=O)Nc1ccc(-c2ccccc2)cc1 | -3.21% (inactive) |  |
| C[N+](C)(C)CC(=O)O | -0.736% (inactive) |  |
| CC(C(=O)O)c1ccc(-c2ccccc2)c(F)c1 (centres undefined) | -0.377% (inactive) |  |
| COc1cc(NC(=O)c2ccc(-c3ccc(Cl)cc3)o2)cc(OC)c1 | 7.29% (inactive) |  |
| Cc1ccc([C@@H]2O[C@H](CO)[C@@H](O)[C@H](O)[C@@H]2O)cc1Cc1ccc(-c2ccc(F)cc2)s1 | 7.91% (inactive) |  |
| CS(=O)(=O)N(Cc1ccco1)CC(O)Cn1c2ccccc2c2ccccc21 (centres undefined) | -4% (inactive) |  |
| Nc1nc(F)nc2c1ncn2[C@@H]1O[C@H](COP(=O)(O)O)[C@@H](O)[C@H]1O | 1.98% (inactive) |  |
| CO[C@H]1C[C@@H]2CC[C@@H](C)[C@@](O)(O2)C(=O)C(=O)N2CCCC[C@@H]2C(=O)O[C@H]([C@@H](C)C[C@@H]2CC[C@H](O)[C@H](OC)C2)CC(=O)[C@H](C)C=C(C)[C@@H](O)[C@@H](OC)C(=O)[C@H](C)C[C@H](C)C=CC=CC=C1C | 1.95% (inactive) |  |

| Structure (SMILES) | activity change, negative = inhibition | Potency |
| --- | --- | --- |
| CC=CC[C@@H](C)C(=O)[C@H]1C(=O)N[C@@H](C(C)C)C(=O)N(C)CC(=O)N(C)[C@@H](CC(C)C)C(=O)N[C@@H](C(C)C)C(=O)N(C)[C@@H](CC(C)C)C(=O)N[C@@H](C)C(=O)N[C@H](C)C(=O)N(C)[C@@H](CC(C)C)C(=O)N(C)[C@@H](CC(C)C)C(=O)N(C)[C@@H](C(C)C)C(=O)N1C | -8.07% (inactive) |  |
| NC(=O)c1cccc(-c2cc(Nc3ccc(OC(F)(F)F)cc3)ncn2)c1 | -7.13% (inactive) |  |
| CON=C(C(=O)N[C@@H]1C(=O)N2C(C(=O)OCOC(=O)C(C)(C)C)=C(C=Cc3scnc3C)CS[C@H]12)c1csc(N)n1 | 12.5% (inactive) |  |
| NC(CO)(CO)CCc1ccc(Sc2cccc(OCc3ccccc3)c2)cc1Cl | 4.67% (inactive) |  |
| COc1cc(N2CCC(N3CCN(C)CC3)CC2)ccc1Nc1ncnc(Nc2ccccc2S(=O)(=O)C(C)C)n1 | 5.06% (inactive) |  |
| Nc1ncnc2c1ncn2[C@@H]1O[C@H](CO)C[C@@H]1O | 4.07% (inactive) |  |
| OC[C@@H](O)[C@H](O)[C@H](O)[C@@H](O)CO |  | inactive |
| Cc1ccc(Nc2cc(-c3cccc(N4C(=O)c5ccccc5C4=O)c3)ncn2)cc1NS(C)(=O)=O | 3.61% (inactive) |  |
| CC(=O)N(C)C1(c2ccccc2)CCN(CCC[C@]2(c3ccc(Cl)c(Cl)c3)CCCN(C(=O)c3ccccc3)C2)CC1 | -5.02% (inactive) |  |
| CCCCCNC(=O)N1CCC(CN(Cc2ccc(Cl)cc2)Cc2ccc([N+](=O)[O-])s2)C1 (centres undefined) | -9.04% (inactive) |  |
| CO[C@H]1C[C@@H]2CC[C@@H](C)[C@@](O)(O2)C(=O)C(=O)N2CCCC[C@@H]2C(=O)O[C@H]([C@H](C)C[C@@H]2CC[C@H](OC(=O)C(C)(CO)CO)[C@H](OC)C2)CC(=O)[C@H](C)C=C(C)[C@@H](O)[C@@H](OC)C(=O)[C@H](C)C[C@H](C)C=CC=CC=C1C | 6.27% (inactive) |  |
| O=C(O)Cc1cccc2ccccc12 |  | inactive |
| CC(C)(Cc1ccc2ccccc2c1)NC[C@@H](O)COc1cccc(Cl)c1C#N | 10.5% (inactive) |  |
| c1cc(-c2sc(-c3ccncc3)c(-c3ccncc3)c2-c2ccncc2)ccn1 | -0.495% (inactive) |  |
| Clc1cc(Cl)cc(CNc2ncncc2-c2ccc3c(c2)OCO3)c1 | -4.82% (inactive) |  |
| Cn1c(N2CCCCS2(=O)=O)nc(C(=O)NCc2ccc(F)cc2)c(O)c1=O | -4.98% (inactive) |  |
| CN(C[C@@H]1COCCO1)S(=O)(=O)Nc1ccc2ccc3ncc(-c4cnn(C)c4)cc3c(=O)c2c1 | -6.88% (inactive) |  |
